Laboratory results from PubChem BioAssay AID686978 (National Center for Advancing Translational Sciences (NCATS), 2013).
“And” between values parts separate entries of the source, which are not always exact repeats. Identical values can stand only once. The campaign covered roughly 420,000 compounds. About 64,000 (15%) were called active. Not shown: some 27% with an inconclusive outcome. Calls follow the shape of the dose curve; as a rule, active = well fitted inhibition curve with a large enough effect; inconclusive = small, poorly fitted or top-dose-only effect; inactive = flat fitted curve, though single readings scatter. The list is a sample of the results. A call without a number means that no potency is given here.
Potency is read from the fitted curve at half-maximal effect.

Experiment: qHTS for Inhibitors of human tyrosyl-DNA phosphodiesterase 1 (TDP1): qHTS in cells in absence of CPT; also: nearly all actives have a fitted effect of over 55% in size
Details: DT40 Tdp1-/- hTDP1 cells, no CPT, ATP luminescence, 48 h; activity change, negative = growth inhibition: at 46.2 µM (top of the series)
Procedure, shortened: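 Growth of hTDP1-complemented DT40 Tdp1-knockout cells is measured by ATP luminescence after at least 48 hr compound exposure at 37 °C, with DMSO substituting for the 20 nM CPT used in the parallel screen.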
In the case of `COc1ccc(CNC(=O)c2nnn(CC(=O)Nc3cc(C)cc(C)c3)c2N)cc1`, the Potency is reported as “inactive”. In the case of `CN(C(=O)CSc1nnnn1-c1ccccc1)C1CCCCC1`, the Potency is reported as “inactive”. With `CCOC(=O)c1c(-c2cccc(N)c2)cn2ccccc12` the Potency was “inactive”. In the case of `CCOC(=O)c1cc(-c2sc(NC(=O)c3ccccc3)nc2C)n(-c2ccc(Br)cc2)n1`, the Potency is reported as 25.9 µM (active). In the case of `CC(C)C(=O)OCC(=O)Nc1ccc2c(c1)CCC2`, the Potency is reported as “inactive”. In the case of `O=C(CN1CCOCC1)Nc1cc(Cl)ccc1Cl`, the Potency is reported as “inactive”. For `CC(=O)c1cc2c(cc1N)OCO2`, the Potency was “inactive”. In the case of `Cc1ccc(NC(=O)CSc2nc(CSc3ccc(C)cc3)cc(=O)[nH]2)cc1`, the Potency is reported as “inactive”. For `Cc1ccc(N2C(=O)C(CC(=O)Nc3cccc(F)c3)N(CCc3ccncc3)C2=O)cc1` (stereo not given), the Potency was “inactive”. For `Cc1oc2c(C)c3oc(=O)c(CC(=O)N[C@@H](CC(C)C)C(=O)N[C@@H](Cc4ccccc4)C(=O)O)c(C)c3cc2c1C`, the Potency was “inactive”. For `CC(C)Oc1ccc(/C=N/NC(=O)c2nnn(-c3nonc3N)c2CN(C)C2CCCCC2)cc1`, the Potency was “inactive”. In the case of `C/C(CCc1ccccc1)=N\NC(=O)c1ccc(CN2CCOCC2)cc1`, the Potency is reported as “inactive”. In the case of `Cc1cccn2c(CN(C)C3CCCc4ccccc43)c(C(=O)N3CCOCC3)nc12` (stereo not given), the Potency is reported as 18.4 µM (active). In the case of `O=C(NCc1cccnc1)c1cccnc1Sc1ccc(Cl)cc1`, the Potency is reported as “inactive”. For `CC(=O)N1CC(=O)N(CC(=O)Nc2ccc(Br)cc2)C1=S`, the Potency was “inactive”. For `Cc1ccc(NC(=O)NNC(=O)c2sccc2-n2cccc2)cc1`, the Potency was “inactive”. For `CCN(CC)c1ccc(/C=N/Nc2nc(C)cc(C)n2)c(O)c1`, the Potency was 3.26 µM (active). In the case of `CCCCNC1(C#N)CCN(Cc2ccccc2)CC1`, the Potency is reported as “inactive”. In the case of `COc1cccc(CNS(=O)(=O)c2ccc3c(c2)CC(C)N3C(=O)C2CCC2)c1` (stereo not given), the Potency is reported as 16.4 µM (active) and 7.31 µM (active). In the case of `O=C(NC(=S)Nc1ccccc1N1CCCCC1)c1ccc(F)cc1`, the Potency is reported as “inactive”. With `Cc1c(C(=O)NCCN2C(=O)S/C(=C\c3cccs3)C2=O)cccc1[N+](=O)[O-]` the Potency was “inactive”. In the case of `c1ccc(C(=NNc2nc3ccccc3s2)c2ccccn2)cc1`, the Potency is reported as 0.13 µM (active). For `COc1ccccc1OCc1ccc(C(=O)N2CCN(C)CC2)o1`, the Potency was “inactive”. With `CCn1ncc(CNC(=O)C2(C)CC2(Br)Br)c1C` (stereo not given) the Potency was “inactive”. In the case of `COc1cc(OC)cc(C(=O)NC(=S)N2CCN(c3ccc(C(F)(F)F)cc3[N+](=O)[O-])CC2)c1`, the Potency is reported as 16.4 µM (active). With `O=C(c1cc(S(=O)(=O)N2CCOCC2)ccc1Cl)N1CCOCC1` the Potency was “inactive”. For `Fc1cccc(Cc2noc(CN3CCN(c4cnccn4)CC3)n2)c1`, the Potency was “inactive”. For `Cc1cc(C)c2[nH]c(=O)c(C(c3nnnn3Cc3ccc4c(c3)OCO4)N3CCCC3)cc2c1` (stereo not given), the Potency was 2.31 µM (active). For `COc1cccc(NC(=O)C2c3cc(OC)c(OC)cc3C(=O)N(C)C2c2cccnc2)c1` (stereo not given), the Potency was “inactive”. With `O=C(NN1C(=O)C2C3C=CC(C3)C2C1=O)c1ccco1` (stereo not given) the Potency was “inactive”. For `Cc1ccc(CCNC(=O)c2nnc(Cc3cccc(F)c3)o2)cc1`, the Potency was “inactive”. In the case of `COc1ccc(OC)c(-n2c(-c3ccn[nH]3)n[nH]c2=S)c1`, the Potency is reported as “inactive”. With `O=C(COC(=O)c1ccccc1SCC(=O)N1CCCC1)Nc1ccccc1OC(F)F` the Potency was “inactive”. For `CCC1(c2ccccc2)NC(=O)N(CC(=O)c2ccc3c(c2)OCO3)C1=O` (stereo not given), the Potency was “inactive”. For `Cc1cccc(S(=O)(=O)N(C)C[C@@H]2OCc3cnnn3CCCC(=O)N([C@H](C)CO)C[C@@H]2C)c1`, the Potency was “inactive”. For `CCOC(=O)c1c(C)oc2cc(Br)c(OCC(N)=O)cc12`, the Potency was “inactive”. For `O=C(NNC(=O)c1ccc(-c2ccccc2)cc1)Nc1ccccc1`, the Potency was “inactive”. In the case of `CN(Cc1cccs1)C(=O)Cc1c[nH]c2ccccc12`, the Potency is reported as “inactive”. For `O=C(Nc1ccccc1F)c1ccc2c(c1)OCO2`, the Potency was “inactive”. With `COc1ccc(NC(=O)C(=O)NCC(=O)Nc2cccc(C(F)(F)F)c2)cc1` the Potency was “inactive”. In the case of `CN(CC(=O)O)S(=O)(=O)c1ccc2oc3ccccc3c2c1`, the Potency is reported as “inactive”. For `COc1ccc(CCNS(=O)(=O)c2cccc([N+](=O)[O-])c2)cc1`, the Potency was “inactive”. With `CC(C)N(C(=O)Cn1c(SCC(=O)N2CCN(c3ccccc3)CC2)nc2ccccc21)C(C)C` the Potency was “inactive”. With `Cn1c(=N)n(CC(O)c2cccs2)c2ccccc21` (stereo not given) the Potency was “inactive”. For `Cc1ccc(CN2CCCOCCS2(=O)=O)cc1`, the Potency was “inactive”. With `Cc1nnc(C(=O)NC(C)(C)c2nc(C(=O)NCc3ccc(F)cc3)c(O)c(=O)n2C)o1` the Potency was “inactive”. In the case of `Cc1cc(Oc2ccc(Cl)cc2)nc(SCC(=O)c2ccccc2)n1`, the Potency is reported as 23.1 µM (active). With `O=C(O)c1cccnc1Sc1ncnc2sc3c(c12)CCC3` the Potency was “inactive”. For `O=C(Nc1ccc([N+](=O)[O-])cc1)OCCc1ccccn1`, the Potency was “inactive”. With `COc1ccc(-n2ccn(CC(=O)Nc3ccc(C)c(C)c3)c(=O)c2=O)cc1OC` the Potency was “inactive”. In the case of `COc1ccc(OCc2ccc(-c3nc(C#N)c(N4CCN(c5ccccc5)CC4)o3)o2)cc1`, the Potency is reported as “inactive”. In the case of `O=C1NC(=O)C(CCc2ccccc2)(c2ccccc2)N1` (stereo not given), the Potency is reported as “inactive”. For `O=C(NCCN1CCOCC1)/C(=C/c1ccc(F)cc1)NC(=O)c1ccccc1`, the Potency was “inactive”. In the case of `N#Cc1ccsc1NC(=O)CN1CCCCC1`, the Potency is reported as “inactive”. With `O=C(CSCc1ccccc1)N1CCc2ccccc21` the Potency was “inactive”. For `COC(=O)[C@@]1(Cc2ccc(OC)cc2)[C@H]2c3cc(C(=O)N4CCCC4)n(Cc4ccc(OC(F)(F)F)cc4)c3C[C@H]2CN1C(=O)c1ccccc1`, the Potency was 18.4 µM (active). In the case of `Cc1cc(C)nc(N/N=C/c2ccncc2)n1`, the Potency is reported as “inactive”. In the case of `CN(C(=O)COC(=O)CNC(=O)C12CC3CC(CC(C3)C1)C2)c1ccccc1`, the Potency is reported as “inactive”. For `CCOc1ccc(N/C=C/C(=O)c2ccccc2)cc1`, the Potency was “inactive”. With `COc1ccc(/C=N/Nc2cc(N3CCOCC3)nc(C)n2)c(OC)c1` the Potency was 20.6 µM (active). With `CC(C)C(=O)Nc1nnc(SCC(=O)N2C(C)CCCC2C)s1` (stereo not given) the Potency was “inactive”. For `COc1ccc(/C=N/Nc2nc3ccccc3c(=O)[nH]2)cc1`, the Potency was “inactive”. For `Cc1ccc(CCCOC(=O)C[N+]2(C)CCCCC2)cc1`, the Potency was “inactive”. For `C=CCn1c(SCc2nnc(-c3ccccc3)o2)nnc1C(O)c1ccccc1` (stereo not given), the Potency was “inactive”. In the case of `CN(C)c1ccc(C=Nc2ccc(/C=C/c3ccnc4ccccc34)cc2)cc1`, the Potency is reported as 17.8 µM (active). For `CSc1nc(N(C)NC(=O)c2cccc(C)c2)c2ccccc2n1`, the Potency was 0.0146 µM (active). With `Cn1c(=O)n(CCc2ccccc2)c(=O)c2c1nc1n2CCCN1c1ccccc1` the Potency was “inactive”. With `CC(NC(=O)Nc1ccccc1)c1ccccc1` (stereo not given) the Potency was “inactive”. For `O=[N+]([O-])/C=C/c1ccc2c(ccn2Cc2ccccc2)c1`, the Potency was 4.11 µM (active). In the case of `O=C1CC(N2CCN(c3ccc(F)cc3)CC2)C(=O)N1c1ccccc1` (stereo not given), the Potency is reported as “inactive”. For `COc1ccc2oc(C(=O)OCC(=O)N(CC(C)C)c3c(N)n(Cc4ccccc4)c(=O)[nH]c3=O)c(C)c2c1`, the Potency was 16.4 µM (active). In the case of `Cc1cc(C(F)(F)F)c(C#N)c(SCC(=O)NC2CC2)n1`, the Potency is reported as “inactive”. In the case of `O=C(CCc1nc(CN2CCN(S(=O)(=O)c3ccc(Cl)cc3)CC2)no1)N1CCCCC1`, the Potency is reported as “inactive”. With `Cn1c(=O)c2c(ncn2CC(=O)N/N=C/c2cn[nH]c2-c2ccc(F)cc2)n(C)c1=O` the Potency was “inactive”. In the case of `Cc1ccc2nc(S(=O)(=O)O)[nH]c2c1`, the Potency is reported as “inactive”. For `CC(=O)OCCOCn1cnn2c(=O)c(Br)c(C)nc12`, the Potency was “inactive”. With `CCCC(=O)OCC(=O)Nc1cc(Cl)ccc1[N+](=O)[O-]` the Potency was “inactive”. In the case of `CC(=O)N1CCSc2ccc(S(=O)(=O)N3CCC(C)CC3)cc21`, the Potency is reported as 14.6 µM (active). For `Cc1ccc(-c2ccnc3nc(Sc4ncc(C(F)(F)F)cc4Cl)nn23)cc1`, the Potency was “inactive”. For `COc1ccc(CC(=O)Nc2ccccc2NC(=O)c2ccco2)cc1OC`, the Potency was “inactive”. With `Cc1ccc(C(=O)O)cc1-c1ccc(/C=C2\SC(=O)N(CC(=O)Nc3ccc4c(c3)OCO4)C2=O)o1` the Potency was “inactive”. With `CC(C)Cn1c(N)c(C(=O)NCc2cccs2)c2nc3ccccc3nc21` the Potency was 20.6 µM (active). With `NC1=NC(c2cc(F)cc(F)c2)n2c(nc3ccccc32)N1` (stereo not given) the Potency was “inactive”. In the case of `Cc1ccc2nc(N3C(=O)C(O)=C(C(=O)c4ccco4)C3c3cccc(O)c3)sc2c1` (stereo not given), the Potency is reported as “inactive”. With `COc1ccc(CNC(=O)COC(=O)C(CCSC)N2C(=O)c3ccccc3C2=O)cc1` (stereo not given) the Potency was “inactive”. For `NC(=O)C1CCN(C(=O)CC2C(=O)NCCN2Cc2cccc(Oc3ccccc3)c2)CC1` (stereo not given), the Potency was “inactive”. With `COc1ccccc1N(C)S(=O)(=O)c1ccc(C(=O)NC2CCCCCC2)cc1` the Potency was 23.1 µM (active). With `CCOc1ccc(NC(=O)CN(C)C(=O)CCSc2ccc(F)cc2)cc1OCC` the Potency was “inactive”. In the case of `COc1ccc(-n2c(SCC(=O)Nc3sc4c(c3C#N)CCCC4)nnc2-c2ccc(O)cc2)cc1`, the Potency is reported as “inactive”. In the case of `Cc1cc(Br)ccc1NC(=O)C1CCCO1` (stereo not given), the Potency is reported as “inactive”. With `CCS(=O)(=O)Nc1ccc(C2=NN(C(C)=O)C(c3cccs3)C2)cc1` (stereo not given) the Potency was 5.8 µM (active). With `O=C(COC(=O)c1ccc(NS(=O)(=O)c2cccs2)cc1O)Nc1ccc(F)cc1` the Potency was “inactive”. With `Cc1sc2nc(SCC(N)=O)n(C)c(=O)c2c1C` the Potency was “inactive”. For `CCOC(=O)Cc1ncccc1C(=O)Nc1ccc(OC)cc1`, the Potency was “inactive”. With `CCCc1cc(=O)[nH]c(SCC(=O)Nc2sc3c(c2C#N)CCCC3)n1` the Potency was “inactive”.
